Reference: PubChem BioAssay (NCI)
This is part of a sample that, as a whole, favours compounds with a hit. Of some 83,000 tested, about 20% had one in any assay.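 Growth was measured after 48 h exposure to one concentration of compound in 96-well plates. Values under 10 count as active.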 Calls of active or inactive are those of the source.

How the values were obtained:
Assay in all cases: NCI-60 one-dose screen, 48 h (100 = growth as untreated, 0 = no growth, -100 = all killed)
Settings in all cases: 10 µM
[1] = test system: BT-549 breast
[2] = test system: MDA-MB-435 melanoma
[3] = test system: SW-620 colon
[4] = test system: MCF7 breast
[5] = test system: HCT-116 colon
[6] = test system: HCC-2998 colon
[7] = test system: KM12 colon
[8] = test system: MDA-MB-468 breast

Measured: growth

Cc1cc(C)nc(SCC(=O)Nc2ccc(S(N)(=O)=O)cc2)n1
inactive: [1] 132% | [2] 107% | [3] 116% | [4] 96.6% | [5] 111% | [6] 109% | [7] 107% | [8] 98.2%

Cc1ccc(-c2ccc(SCC(=O)Nc3ccc(S(N)(=O)=O)cc3Br)nn2)cc1
active: [5] -7.84% | [8] -21.3%
inactive: [1] 14.2% | [2] 61.9% | [3] 60% | [4] 32.4% | [6] 39.4% | [7] 38.3%

Cc1ccc2nc(COc3ccc(C(=O)NNC(=S)NCCc4ccccc4)cc3)[nH]c2c1
inactive: [1] 105% | [2] 98.5% | [3] 96.3% | [4] 50.5% | [5] 57.3% | [6] 73.9% | [7] 63.4% | [8] 15.5%

O=C(c1ccc(Cl)cc1)C1[C@H](c2ccccc2Br)[C@@H](c2ccccc2)NC12C(=O)Nc1ccc(Cl)cc12 (stereo partly specified)
active: [2] -35.1% | [3] 8.7% | [4] 0.103% | [5] 7.63% | [6] -0.337% | [7] 8.12% | [8] -40.2%
inactive: [1] 75.9%

COc1ccc(/C=C/C(=O)c2ccc(N3CCN(C)CC3)cc2)c(C(F)(F)F)c1
active: [2] -54.9% | [3] -80% | [4] -54.1% | [6] -49.4% | [7] 8.95% | [8] -10.7%
inactive: [1] 40.7% | [5] 11.4%

O=C(NO)c1ccc(-c2nc3ccc4[nH]ncc4c3c3c2CCCC3)cc1
active: [1] -50.2% | [2] -78.1% | [3] 1.77% | [4] -20.8% | [5] 2.92% | [6] -67.4% | [7] -28.3% | [8] -90.3%

CCCS(=O)(=O)c1oc(-c2ccc(F)cc2)nc1S(=O)(=O)c1ccc(F)cc1
active: [1] -32.1% | [2] -80.3% | [3] -77.6% | [4] -65.7% | [5] 3.42% | [6] -59.8% | [8] -91.4%
inactive: [7] 41.8%

Cc1ccn2c(C(=O)c3ccc(Br)cc3)cc(-c3cc(-c4ccc(N(C)C)cc4)c(C#N)c(N)n3)c2c1
active: [8] -15%
inactive: [1] 61.9% | [2] 65% | [3] 41.5% | [4] 46.2% | [5] 36.2% | [6] 64.6% | [7] 62.4%

COc1cc2c(cc1OC)CN(CCCCOc1cc(O)c3c(=O)cc(-c4ccccc4)oc3c1)CC2
active: [5] 0.234% | [6] -7.68% | [8] -7.3%
inactive: [1] 63.6% | [2] 67.5% | [3] 62.8% | [4] 29.3% | [7] 80.1%

O=C(Nc1cccc(-c2cn(-c3ccc4oc(=O)ccc4c3)nn2)c1)Nc1cc(C(F)(F)F)cc(C(F)(F)F)c1
active: [1] 3.59% | [8] -23.3%
inactive: [2] 49% | [3] 56.6% | [4] 17% | [5] 29.1% | [6] 33.1% | [7] 33.2%

COc1cc(Cn2c(C(F)(F)F)cc3c(Cl)ncnc32)ccn1
inactive: [7] 30.8%
active: [1] -15.9% | [2] -0.488% | [3] 4.9% | [4] 7.67% | [5] -23.4% | [6] -95.6% | [8] -80.9%

Cc1cc(=O)oc2cc(OCCCCOc3ccc(/C=C/C(=O)Nc4ccc(F)c(Cl)c4)cc3)ccc12
inactive: [1] 93.2% | [2] 92.7% | [3] 96.9% | [4] 77.8% | [5] 87.6% | [6] 123% | [7] 91.3% | [8] 120%

CN1C/C(=C\c2ccc(O)cc2O)c2[o+]c3cc(O)ccc3cc2C1
active: [8] -16.3%
inactive: [1] 39.8% | [2] 20.4% | [3] 23.1% | [4] 11% | [5] 16.4% | [6] 25.2% | [7] 25%

O=c1nc(-c2ccccc2)cc(-c2cc3ccccc3nc2Cl)[nH]1
active: [3] -63.6% | [4] 4.69% | [5] -91.6% | [7] -15.4%
inactive: [1] 12.9% | [2] 53.5% | [6] 44.9% | [8] 17.2%

C=C[C@@]12CN3CC[C@]1(O)[C@@](C(=O)OC)(CO2)c1[nH]c2ccccc2c1C3
inactive: [1] 38.4% | [2] 32.7% | [3] 55% | [4] 42.6% | [5] 57.9% | [6] 89.4% | [7] 78%
active: [8] -8.94%

CCNCCCn1c2c(c3cc(OC)c(OC)cc3c1=O)C(=O)c1cc3c(nc1-2)OCO3
inactive: [1] 36.2% | [3] 38.7% | [6] 20% | [7] 33.7%
active: [2] -83.1% | [4] -88.9% | [5] -70.2% | [8] -36.2%

N[C@@H](CSSC[C@H](N)C(=O)Nc1ccc(OCC2CCCC2)cc1)C(=O)Nc1ccc(OCC2CCCC2)cc1
active: [1] -63.5% | [2] -100% | [3] -84% | [4] -73% | [5] -35.9% | [6] -96.5% | [7] -80.6% | [8] -93.4%

Clc1ccc(/C=N/Nc2ncnc3sc4c(c23)CCN(Cc2ccccc2)C4)cc1
active: [1] -6.23% | [2] -45.3% | [3] -74% | [4] -47.5% | [5] -93.5% | [7] -26.9% | [8] -62.4%
inactive: [6] 19.8%

CCOP(=O)(OCC)O[C@H]1CC[C@]2(C)[C@H]3CC[C@@H]4[C@@H]([C@](C)(O)CCC=C(C)C)CC[C@@]4(C)[C@]3(C)CC[C@H]2C1(C)C
inactive: [2] 29.9% | [3] 14.9% | [6] 36% | [7] 21.1%
active: [1] -14.5% | [4] -0.325% | [5] 9.92% | [8] -23.3%

COc1ccc2[nH]c(=O)c(CSc3cccc(N)c3)cc2c1
active: [7] 4.43%
inactive: [1] 75.1% | [2] 31.6% | [3] 25% | [4] 31% | [5] 52.5% | [6] 44.6% | [8] 34.7%

CC(C)c1ccc(C(=O)Nc2sc3c(c2C(N)=O)CCC(=O)C3=O)cc1
inactive: [1] 107% | [2] 91.4% | [3] 105% | [4] 79.3% | [5] 91.9% | [6] 119% | [7] 98.6% | [8] 94.8%

Cn1c(O)c(N=Nc2nc(-c3cc4ccccc4oc3=O)cs2)c2cc(Br)ccc21
inactive: [1] 59.6% | [2] 106% | [3] 99.8% | [4] 77.4% | [5] 48.9% | [6] 97.7% | [7] 95.5% | [8] 41.8%

COc1ccc(OC)c(-c2cc(-c3c[nH]c4ccccc34)nc(N)c2C#N)c1
active: [1] -25.4% | [2] -5.04% | [3] 6.61% | [4] 3.84% | [5] -45.8% | [6] -37.1% | [7] -27.6% | [8] -9.53%

CC(=O)c1ccc(Nc2nc(SCCC(C)C)nc(-c3ccc(F)cc3)c2C#N)cc1
inactive: [1] 56.7% | [2] 73.8% | [3] 68.5% | [4] 59.6% | [5] 22% | [6] 83.4% | [7] 81.8% | [8] 69%

O=C(CNc1nc(-c2ccccc2)cs1)Nc1ccc(Cl)cc1[N+](=O)[O-]
active: [1] -46.6% | [2] -5.51% | [3] -60.6% | [4] -59.3% | [5] -22.8% | [6] -93.4% | [7] -0.339% | [8] -34.9%

CN1CCN(c2ccc(C(=O)/C=C/c3cc(Br)ccc3F)cc2)CC1
active: [2] 1.57% | [3] -25.7% | [4] 2.37% | [5] 1.2% | [7] 8.8% | [8] -13.3%
inactive: [1] 59.3%

CC(=O)Nc1ccc(-c2cn(-c3cccc(C(=O)Nc4cccc(OC(F)(F)F)c4)c3)nn2)cn1
inactive: [1] 96.7% | [2] 61.4% | [3] 90.1% | [4] 70.1% | [5] 88.6% | [6] 110% | [7] 30.1% | [8] 86.7%

CCOC(=O)C1=C(N)N(c2ccc(C)cc2)C2=C(C(=O)CC(C)(C)C2)C1c1ccccc1OC (stereo unspecified)
inactive: [1] 95.7% | [2] 111% | [3] 105% | [4] 93.5% | [5] 103% | [6] 106% | [7] 108% | [8] 101%

O=C(Nc1cc(Cl)cc(Cl)c1)Nc1cc(Cl)cc(Cl)c1
active: [1] -41.1% | [2] -47% | [3] -42.3% | [4] -21.2% | [5] -79.3% | [6] -27.3% | [7] -22.9% | [8] -40.1%
